Screens (PubChem BioAssay)
BoNT A protease = inhibitors of Botulinum neurotoxin A light chain protease. multiplex microsphere protease substrate cleavage, flow cytometry. inhibition, % at 10 µM. 360,000 tested, 0.17% active. AID 588499; also: plate controls were buffer without enzyme for full effect and enzyme alone for no effect
Autofluor counter = compound fluorescence in toxin protease inhibitor counterscreen; compound autofluorescence counterscreen, microsphere flow cytometry; stronger effect = higher value; fluorescence intensity (test concentration not listed); 360,000 tested, 3.1% active; AID 624483; in the data active = fluorescence intensity above about 16000; inconclusive = no clear call, values can overlap the other calls
GDH-TPI counter = inhibits GDH-TPI coupling enzymes, artifact for Mtb FBA screen. GDH-TPI coupled enzyme counterscreen, NADH absorbance. inhibition, % at 4.8 µM. 360,000 tested, 1.2% active. AID 588335; in the data active = inhibition above about 30%;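 also: 0% = DMSO wells and 100% = wells lacking the enzyme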
Anthrax LF prot = blocks Bacillus anthracis lethal factor protease | AID 588501 | inhibition, % at 10 µM | multiplex microsphere protease cleavage assay, LF | 360,000 tested, 0.12% active; also: plate controls were buffer without enzyme for full effect and enzyme alone for no effect
BoNT F protease = BoNT F light chain protease inhibition; Multiplex microsphere protease cleavage assay, flow cytometry; inhibition, % at 10 µM; 360,000 tested, 0.22% active; AID 588497; in the data active = inhibition above about 35%, passing the limit was not always enough; inconclusive = no clear call, values can overlap the other calls; also: plate controls were buffer without enzyme for full effect and enzyme alone for no effect
FBA Mtb inh = inhibitors of M. tuberculosis fructose-bisphosphate aldolase | 360,000 tested, 2.3% active | P9WQA3 | purified M. tuberculosis FBA, fluorescence read-out | inhibition, % at 1 µM; in the data active = inhibition above about 27%;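 also: 0% = vehicle and 100% = reference inhibitor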
Target sequence (P9WQA3 whole entry, looked up): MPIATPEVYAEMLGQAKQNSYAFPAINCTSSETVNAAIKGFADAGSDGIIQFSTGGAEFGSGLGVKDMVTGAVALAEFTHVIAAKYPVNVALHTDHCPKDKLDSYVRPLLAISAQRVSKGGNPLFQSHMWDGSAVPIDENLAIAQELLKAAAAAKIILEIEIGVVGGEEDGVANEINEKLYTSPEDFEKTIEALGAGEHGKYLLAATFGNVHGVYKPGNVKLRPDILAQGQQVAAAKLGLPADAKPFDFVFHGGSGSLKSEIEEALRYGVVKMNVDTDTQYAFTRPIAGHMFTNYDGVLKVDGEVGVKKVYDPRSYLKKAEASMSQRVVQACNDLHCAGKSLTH
The depositor's hits bear a star; ? = inconclusive; + = active, no number; ! = not confirmed by another sample. The list is not random: actives were taken first. Their share in the collection is about 6.7%. Rule as the data show it, unless noted: active = inhibition above about 30%; inconclusive = no clear call, values can overlap the other calls; inactive = below that.

SMILES	BoNT A protease	Autofluor counter	GDH-TPI counter	Anthrax LF prot	BoNT F protease	FBA Mtb inh
O=C(C1CCCCN1S(=O)(=O)c1ccccc1)N1CCN(C(c2ccccc2)c2ccccc2)CC1 (stereo not drawn)	-1	20580*	-8	-4	-1	-2
O=C(/C=C\Nc1ccccn1)c1ccc(Cl)cc1	2	6601	31*	-3	-10	1
N#Cc1c(N)oc(-c2ccccc2)c1-c1ccccc1	-3	4972	4	-3	-28	0
CCOC(=O)c1[nH]c(COC(=O)CCOc2ccccc2OC)c(C(=O)OCC)c1C	?	23144*	11	-1	-5	-4
Cc1nc2c(C(=O)NCc3ccco3)cnn2c(C)c1Cc1ccc(F)cc1Cl	?	21933*	6	-15	3	26
Cc1ccc(SC(C)C(=O)Nc2ccncc2)cc1 (stereo not drawn)	2	22693*	2	1	2	-2
Cc1ccc(C(=O)NNC(=O)CSc2nnc(-c3ccncc3)n2-c2ccc(C)cc2)cc1	2	20719*	13	-7	2	2
Cc1noc(C)c1C(=O)Nc1nc(C23CC4CC(CC(C4)C2)C3)cs1	0	23212*	2	0	-1	-1
Cc1ccc(C(=O)Nn2c(O)c(C=C3N=c4ccccc4=N3)sc2=S)cc1	78*	6339	11	69*	64*	-11
COc1ccc(/C(C)=N/Nc2ccc(C(=O)O)cc2)cc1OC	2	10104	56*	5	7	4
CN(C)c1ccc(/C=N/NC(=O)CNC(=O)/C=C/c2ccco2)cc1	0	5928	40*	-1	1	6
COC(=O)c1c(NC(=O)c2ccc(Br)s2)sc2c1CCC2	3	21623*	7	-4	2	-1
Cc1ccc(Nc2cnn(C34CC5CC(CC(CC(=O)O)(C5)C3)C4)c(=O)c2Cl)c(Cl)c1	-1	4123	19	-1	-5	-3
CC(=O)N1N=C(c2ccc3nccnc3c2)CC1c1ccccc1 (stereo not drawn)	1	20160*	1	-8	2	1
C/C(=N\Nc1nnc2c3ccccc3n(C)c2n1)c1ccc(C)o1	-1	2428	19	1	-2	0
NC(=NC(=O)c1ccc(OCC(F)(F)F)nc1)c1ccc(Cl)cc1	0	3772	14	1	?	0
COC(=O)c1[nH]c(C)c(/C(O)=C2\C(=O)C(=O)N(CCN(C)C)C2c2cccs2)c1C (stereo not drawn)	1	20496*	5	-5	-2	-3
CN(C)C(=O)CCC(=O)N(C)CC1CCCN(CCc2ccc(F)cc2)C1 (stereo not drawn)	-2	3591	-1	8	-5	188*
CC(=Nc1ccccc1)C1=C(O)CC(C)(C)CC1=O	-1	4531	-4	-10	-8	-6
CCn1cc(Cl)c(C(=O)N2N=C3/C(=C/c4cccs4)CCCC3C2c2cccs2)n1 (stereo not drawn)	0	23292*	22	0	-4	3
COc1cc(C2C(C#N)=C(C)NC3=C2C(=O)c2ccccc23)cc(OC)c1OC (stereo not drawn)	0	11695	0	-2	-5	-1
Cc1ccc(CNc2ncccc2-c2nc3cc(Cl)ccc3o2)cc1	1	22598*	-11	0	0	3
CCOC(=O)c1cnc(-c2ccccc2)nc1N1CC(C)OC(C)C1 (stereo not drawn)	-1	3365	0	-5	0	-2
O=C(c1coc(=O)c(Br)c1)N1CCCc2ccccc21	3	3008	22	8	-6	141*
O=C1[C@@H]2[C@@H](CN3CN(c4ccccc4)N=C(c4ccccc4)[C@@]23c2ccccc2)C(=O)N1c1ccccc1	0	3695	17	-3	1	34*
SMILES	BoNT A protease	Autofluor counter	GDH-TPI counter	Anthrax LF prot	BoNT F protease	FBA Mtb inh
COc1cccc(N2CN(CCc3ccccc3)CNC2=S)c1	8	3380	-16	?	50*	2
COc1ccc(C2C(C#N)=C(N)Oc3cc(O)ccc32)cc1Cl (stereo not drawn)	0	4572	-1	3	35*	-4
CC(C)C(NCc1c(Cl)cccc1Cl)C(=O)O (stereo not drawn)	5	21266*	11	-1	7	1
Cc1cc2nc(-c3ccc(NC(=O)C(C)C)cc3)oc2cc1C	0	2015	10	-2	4	138*
Cc1ccc(C(=O)COC(=O)CNC(=O)c2ccco2)cc1	-1	20040*	-6	1	-2	-2
CCCCC(=O)Nc1ccc(C(=O)NNC(=S)NC(=O)c2ccccc2[N+](=O)[O-])cc1	-2	5073	38*	-3	-7	0
Cc1[nH]c2ccccc2c1C1(O)C(=O)N(C(C)C)c2ccccc21 (stereo not drawn)	-1	23898*	12	-1	-7	1
CC(=O)c1ccc(OC2(C)CCN(Cc3cccn3-c3nccs3)C2)cc1 (stereo not drawn)	0	3882	9	0	-1	0
COc1ccc(OC)c(S(=O)(=O)NNC(=S)Nc2ccc3c(c2)OCO3)c1	0	4475	10	-4	-1	1
O=C(Nc1ccnn1C1CCN(Cc2ccccc2)CC1)c1ccccc1Cl	0	4133	2	-4	-1	2
Cc1nc(Oc2ccccc2)c2oc3ccccc3c2n1	-1	4402	-1	-2	-13	0
CCCNC(=O)c1cc(-c2ccc(OC)cc2)n(CCCOC)c1C	0	1897	7	1	0	-1
CCC(C)Sc1cccc(-c2nc3ccc(Cl)cn3c2NCc2ccccc2)c1 (stereo not drawn)	-1	3175	18	-12	-16	23
CC1CCCC(C(=O)O)N1C(=O)CCSC(=O)c1ccccc1 (stereo not drawn)	2	22094*	-3	-3	3	0
COc1cc(/C=N/NC(=O)CC2C(=O)NN=C2C)ccc1O (stereo not drawn)	-1	4282	18	3	2	-1
O=c1c2c3nc4ccccc4nc3n(CC3CCCO3)c2ncn1CCc1ccccc1 (stereo not drawn)	2	2358	7	-2	-3	25
CN(CCCNC(=O)C1CCC(=O)N1Cc1ccccc1Cl)c1ccccc1 (stereo not drawn)	1	16389*	11	-1	1	2
CCN(CC)C(=O)CSc1nnc(CCNC(=O)OC(C)(C)C)o1	0	23519*	8	0	-1	0
CC(=O)c1c(O)cc(C)n(-c2ccc(F)cc2)c1=O	0	2847	5	0	0	1
COc1ccc(-c2nnc(SCC(=O)N3CCN(c4ccccc4)CC3)o2)cc1OC	-1	4250	12	-6	-4	4
COc1ccc(-c2cc(C(=O)Nc3c(C)nn(Cc4ccccc4)c3C)no2)cc1	-2	24465*	2	-2	-6	5
Clc1ccc(OCc2nnc(SCc3nnc(-c4ccccc4)o3)o2)c(Cl)c1	-2	17010*	6	0	-4	1
CC1=C(C(=O)Nc2ccccc2)C(c2ccco2)NC(=S)N1 (stereo not drawn)	-2	24277*	-3	-1	-7	1
COc1ccc(-n2ccc(=O)c(C(=O)O)n2)cc1	1	2808	18	5	-3	1
COc1ccc(S(=O)(=O)N2CCN(C(=O)c3cccnc3)CC2)cc1OC	1	3565	4	10	-2	2
